In PubChem BioAssay AID463173 (ICCB-Longwood Screening Facility, Harvard Medical School, 2010):
About 4,300 (8.3%) of roughly 52,000 compounds were called active. Many of the other results were omitted from the sample, so actives are more common in it than they were. Unmarked numbers belong to inactive results. Rule as the data show it: active = survival mostly below about 52% (no sharp cut-off); inactive = mostly above about 56%.

tested on: DeltatarO mutant; experiment: growth inhibition of S. aureus wild type versus tarO mutant, primary screen, teichoic acid synthesis inhibitors, RN4220, OD600 (AID 463173); conditions: OD600, 18 h, active compounds read low, screened at 18.75 µg/mL (by protocol)

How did the survival turn out when `O=C(CCn1cnc2onc(-c3ccc(F)cc3)c2c1=O)N1CCN(c2ccccc2)CC1` was run?
Its survival is 60%.

For `Cc1nc2c3cccnc3nn2c(C)c1CCC(=O)NCc1ccccc1`, which survival is on record?
The survival was 110%.

`Cc1ccc(C(=O)CSc2nc3cc(C(=O)NC4CCCC4)ccc3c(=O)n2CC2CCCO2)c(C)c1` (stereo not given) was tested. Which survival did it give?
The survival was 91%.

`COc1ccc(-c2onc(C)c2C)cc1S(=O)(=O)N1CCc2ccccc21` was tested. Which survival did it give?
The survival was 6% (active).

With `Cc1nn(CC(=O)Nc2ccc(OC(F)(F)F)cc2)c(=O)c2c(C)n(-c3ccc(Cl)cc3)nc12` as the compound, how does the survival read?
Its survival is 25% (active).

With `COc1ccccc1NC(=O)C1=C(C)Nc2nnnn2C1c1ccc(C(F)(F)F)cc1` (stereo not given) as the compound, how does the survival read?
Its survival is 66%.

How did the survival turn out when `COc1cccc(CNC(=O)CSC2=Nc3ccccc3C3=NC(C)C(=O)N23)c1OC` (stereo not given) was run?
Its survival is 124%.

`COc1ccc(N2CCN(C(=O)c3ccc4c(c3)CCN4S(C)(=O)=O)CC2)cc1` was tested. Which survival did it give?
The survival was 57%.

With `Cc1ccc(CCNC(=O)c2sc3ncccc3c2-n2c(C)ccc2C)cc1` as the compound, how does the survival read?
The survival was 64%.

With `O=C(CCC1N=C2c3ccccc3N=C(SCc3cccc(Cl)c3)N2C1=O)N1CCN(c2ccccc2)CC1` (stereo not given) as the compound, how does the survival read?
The survival was 47% (active).

With `CC(C)(C)c1ccc(OCCSc2nc(-c3cccs3)nc3cc(=O)[nH]n23)cc1` as the compound, how does the survival read?
Its survival is 78%.

Which survival does the source give for `COc1cc(C2c3c(-c4ccccc4O)n[nH]c3C(=O)N2Cc2ccco2)ccc1OCC(C)C` (stereo not given) here?
The survival was 7% (active).

For `CCc1nn2c(=O)cc(COC(=O)c3ccccc3NC(=O)COc3ccccc3C)nc2s1`, which survival is on record?
Its survival is 72%.

How did the survival turn out when `Cc1nn2c(=O)cc(COC(=O)c3cccc(NC(=O)c4ccc(C(C)(C)C)cc4)c3)nc2s1` was run?
Its survival is 85%.

With `Cc1ccc2c(c1)-c1c(cnn1CC(=O)N1CCN(c3cc(Cl)ccc3C)CC1)CO2` as the compound, how does the survival read?
The survival was 49%.

`CC(=O)Nc1ccc(S(=O)(=O)N2CCC(N3CCN(Cc4ccc(C)cc4)C(=O)C3=O)CC2)cc1` was tested. Which survival did it give?
Its survival is 83%.

Which survival does the source give for `Cc1ccc(N2CCN(C(=O)c3nn(C)c4c3CS(=O)(=O)c3ccccc3-4)CC2C)cc1` (stereo not given) here?
Its survival is 56%.

How did the survival turn out when `CCCOc1ccc(/C=C/C(=O)Nc2sc3c(c2C(=O)OCC)CCC(C)C3)cc1OC` (stereo not given) was run?
The survival was 51%.

How did the survival turn out when `COC(=O)c1cc2sc(Cl)cc2n1Cc1c(C)cc(C)cc1C` was run?
The survival was 98%.

Which survival does the source give for `O=C(Oc1ccccc1)c1ccc(F)cc1` here?
Its survival is 74%.

How did the survival turn out when `Oc1ccc(NCc2ccc(OCc3ccccc3)cc2)cc1` was run?
The survival was 72%.

How did the survival turn out when `COc1ccc2nc(NC(=O)c3nc(S(=O)(=O)Cc4ccc(C)cc4)ncc3Cl)sc2c1` was run?
The survival was 82%.

How did the survival turn out when `CC1CN(c2ccc(Cl)cc2)c2nc3c(c(=O)n(CC(=O)O)c(=O)n3C)n2C1` (stereo not given) was run?
The survival was 84%.

`Cc1nc2ccccc2n1CC(O)COc1ccc(C(=O)O)cc1` (stereo not given) was tested. Which survival did it give?
Its survival is 46% (active).

For `CCc1ccccc1NC(=O)CSc1nnc(-c2nonc2NC(C)=O)n1C`, which survival is on record?
The survival was 52%.

How did the survival turn out when `CCOc1ccc(-c2cc3c(=O)n(Cc4nc(-c5cccc(OC)c5OC)oc4C)ccn3n2)cc1Cl` was run?
Its survival is 187%.

With `O=C(CCCn1c2ccccc2c(=O)c2ccccc21)Nc1cccc(Cl)c1` as the compound, how does the survival read?
The survival was 27% (active).

`CCc1ccc(OCC(=O)NC(Cc2c[nH]c3ccccc23)C(=O)O)cc1` (stereo not given) was tested. Which survival did it give?
The survival was 40% (active).

`COc1cc(C(=O)NCCc2sc(-c3ccc(C)cc3)nc2C)cc(OC)c1OC` was tested. Which survival did it give?
The survival was 80%.

`Cc1nc2c3ccccc3nc(NNC(=O)CCC(=O)N3CCN(c4cccc(C(F)(F)F)c4)CC3)n2n1` was tested. Which survival did it give?
The survival was 57%.

`Cc1nn(C)c2c1c(-c1ccccc1)cc(=O)n2Cc1ccccc1F` was tested. Which survival did it give?
Its survival is 109%.

For `COc1ccccc1CNC(=O)CC(c1ccc(OC)c(OC)c1)N1Cc2ccccc2C1=O` (stereo not given), which survival is on record?
The survival was 83%.

`COc1ccccc1CNC(=O)CSc1nc2nc(C)c(Cc3ccccc3Cl)c(C)n2n1` was tested. Which survival did it give?
Its survival is 46% (active).

For `CC(C)S(=O)(=O)c1oc(-c2cccs2)nc1S(=O)(=O)c1ccc(F)cc1`, which survival is on record?
The survival was 9% (active).

`CCOC(=O)c1cnc2cc(-c3ccc(OCC)cc3)nn2c1-c1ccccc1` was tested. Which survival did it give?
Its survival is 68%.

With `CCOc1ccc(C(=O)c2cn(CC(=O)Nc3ccc(OC)cc3)c3cc4c(cc3c2=O)OCO4)cc1` as the compound, how does the survival read?
Its survival is 69%.

Which survival does the source give for `CCOC(=O)c1c(-c2ccc(C)cc2)csc1NC(=O)c1cc(-c2ccc(OC)cc2)on1` here?
Its survival is 49%.

How did the survival turn out when `CCCCc1ccc(C(=O)N/C(=C\c2ccc(C)cc2)C(=O)NC2CCCCC2)cc1` was run?
Its survival is 66%.

`Cc1[nH]c2ccccc2c1C1(O)C(=O)Nc2ccc(Cl)cc21` (stereo not given) was tested. Which survival did it give?
Its survival is 66%.

`CN(C)c1ccc(CNC(=O)c2sc3ncccc3c2-n2cccc2)cc1` was tested. Which survival did it give?
Its survival is 102%.

For `Cc1ccc(C)c(N2CCN(C(=O)Cn3cnc4sc(C)c(S(=O)(=O)N5CCN(c6ncccn6)CC5)c4c3=O)CC2)c1`, which survival is on record?
The survival was 67%.

Which survival does the source give for `COC(=O)c1cc2sc(C)cc2n1CC(=O)Nc1ccc(C)c(C)c1` here?
Its survival is 64%.

With `CCOc1ccc(Nc2c(S(=O)(=O)c3ccc(C)cc3)cnc3ccc(F)cc23)cc1` as the compound, how does the survival read?
Its survival is 64%.

Which survival does the source give for `CCOc1ccc(NC(=O)CSc2ncc3c(n2)-c2ccc(Cl)cc2N(Cc2ccccc2)S3(=O)=O)cc1` here?
Its survival is 99%.

Which survival does the source give for `COc1ccccc1-c1nc(S(=O)(=O)c2ccccc2)c(N2CCC(C)CC2)o1` here?
Its survival is 19% (active).

`COc1ccc(Cc2nnc(SCC(=O)N3CCCC3)o2)cc1` was tested. Which survival did it give?
Its survival is 83%.

Which survival does the source give for `COc1ccc(-c2[nH]ncc2C(=O)NCc2cccc(Cl)c2)cc1` here?
The survival was 62%.

For `CCOC(=O)c1oc2ccc(S(=O)(=O)n3nc(-c4cc(OC)cc(OC)c4)cc3N)cc2c1C`, which survival is on record?
The survival was 111%.

Which survival does the source give for `O=C(Nc1nnc(S(=O)(=O)N2CCCCCC2)s1)c1ccccc1Cl` here?
The survival was 38% (active).

Which survival does the source give for `Cc1ccc(Cl)cc1NC(=O)CCc1c(C)nc2c3cccnc3nn2c1C` here?
Its survival is 103%.

Which survival does the source give for `Cc1c(C(=O)NCc2ccccc2)sc2nc3n(c(=O)c12)CCCCC3` here?
The survival was 56%.

How did the survival turn out when `COc1ccc(NC(=O)CSc2nc3c(oc4ccccc43)c(=O)n2-c2ccc(C)c(C)c2)cc1` was run?
The survival was 82%.

How did the survival turn out when `CC(NC1CCCC1)c1ccccc1` (stereo not given) was run?
The survival was 84%.

`COc1ccccc1CCNC(=O)Cc1c(C)c2cc3c(C)coc3cc2oc1=O` was tested. Which survival did it give?
Its survival is 68%.

For `O=C(COCc1cc(-c2ccco2)on1)Nc1cccc(O)c1`, which survival is on record?
Its survival is 78%.

`Cc1ccc2onc(CNC(=O)Nc3ccccc3C#N)c2c1` was tested. Which survival did it give?
Its survival is 76%.

With `Cc1cc(C)n(-c2nc(C)c(C)c(=O)n2CC(=O)Nc2ccc([N+](=O)[O-])cc2)n1` as the compound, how does the survival read?
Its survival is 77%.

Which survival does the source give for `Cn1c(=O)c2c(nc(SCC(=O)Nc3ccc(F)cc3)n2Cc2ccccc2F)n(C)c1=O` here?
The survival was 140%.

How did the survival turn out when `Cc1ccc(NC(=O)CSc2c3c(nc4ccccc24)CCCC3)cc1F` was run?
The survival was 30% (active).

`Cc1cc(C)cc(NC(=O)c2cc(CN3CCCC3)on2)c1` was tested. Which survival did it give?
Its survival is 88%.

How did the survival turn out when `Cc1cccc(C)c1Nc1c(-c2cccs2)nc2ncccn12` was run?
Its survival is 76%.

Which survival does the source give for `COC(=O)c1cc(NC(=O)c2ccc(-c3ccc(Cl)cc3Cl)o2)cc(C(=O)OC)c1` here?
The survival was 53%.

With `CCOc1ccc(OCC)c(Nc2nc3ccc(C(=O)c4ccccc4)cc3n3cnnc23)c1` as the compound, how does the survival read?
The survival was 77%.

Which survival does the source give for `CCCN(C(=O)c1cc2c(s1)-c1ccccc1OC2)c1ccc(C(C)C)cc1` here?
Its survival is -3% (active).

With `CCOc1ccc(CCNC(=O)CSCc2nc(-c3cccc(C)c3)oc2C)cc1OCC` as the compound, how does the survival read?
The survival was 82%.

How did the survival turn out when `CCCCOc1cccc(C(=O)N(Cc2sccc2C)C2CCS(=O)(=O)C2)c1` (stereo not given) was run?
Its survival is 73%.

Which survival does the source give for `Cc1cc(=O)n(CC(=O)Nc2ccc(Cl)c(Cl)c2)c(-n2nc(C)cc2C)n1` here?
The survival was 117%.

How did the survival turn out when `CCc1cccc(NC(=O)c2c(C)oc3ncnc(N4CCCCC4)c23)c1` was run?
The survival was 54%.

`CC(C)Nc1nc(Cl)nc(NCCO)n1` was tested. Which survival did it give?
Its survival is 110%.

For `C/C=C1\NC(=S)N(Cc2ccccc2)C1=O`, which survival is on record?
The survival was 84%.

How did the survival turn out when `Cn1c(-c2ccccc2)cnc1SCc1ccccc1` was run?
The survival was 108%.

For `CCc1ccc2oc(-c3ccc(NC(=O)c4cc(OC)c(OC)c(OC)c4)cc3)nc2c1`, which survival is on record?
The survival was 57%.

With `Cc1nn(C(C)C(=O)Nc2ccc(C(C)C)cc2)c(=O)c2c1sc1ccccc12` (stereo not given) as the compound, how does the survival read?
The survival was 58% (active).

With `Cc1cc(C)cc(NS(=O)(=O)c2ccc3c(c2)NC(=O)C(C)S3)c1` (stereo not given) as the compound, how does the survival read?
The survival was 11% (active).

`CCc1ccc(-n2nc3cc(C)c(NC(=O)c4cc(Cl)ccc4OC)cc3n2)cc1` was tested. Which survival did it give?
The survival was 86%.

Which survival does the source give for `CCOC(=O)c1cnc2c(Cl)cc(Cl)cc2c1Nc1cc(C(=O)O)ccc1C` here?
Its survival is 60%.

`Cn1c(=N)n(CC(=O)c2ccc(-c3ccccc3)cc2)c2ccccc21` was tested. Which survival did it give?
Its survival is 106%.

With `CCc1ccc(OC(C)C(=O)N2CCC(c3nc4ccccc4o3)CC2)cc1` (stereo not given) as the compound, how does the survival read?
Its survival is 85%.

Which survival does the source give for `Cc1ccccc1C(=O)Nc1nnc(S(=O)(=O)N2CCCCCC2)s1` here?
The survival was 47% (active).

Which survival does the source give for `O=C1C2=C(Nc3ccccc3SC2c2ccc(C(F)(F)F)cc2)c2ccccc21` (stereo not given) here?
The survival was 16% (active).

For `CC1C(=O)CC(c2ccco2)NC1c1ccco1` (stereo not given), which survival is on record?
The survival was 56%.

Which survival does the source give for `CCCCn1c(SCC(=O)c2ccccc2)nc2c(sc3ccccc32)c1=O` here?
The survival was 17% (active).

`CCCOc1ccc(-c2nc3ccccc3c(=O)o2)cc1` was tested. Which survival did it give?
The survival was 64%.

For `CCOCCCNC(=O)CN1C(=O)COc2ccc(S(=O)(=O)N3CCCC3)cc21`, which survival is on record?
Its survival is 87%.

For `Cc1ccc(C)c(NC(=O)c2ccc(CN3CC(=O)N4CCCCC4C3=O)cc2)c1` (stereo not given), which survival is on record?
The survival was 54%.

How did the survival turn out when `CC(NCc1ccc(F)cc1)C(=O)NC1CCCCC1` (stereo not given) was run?
The survival was 79%.

For `O=C(CSc1nc(-c2ccc(Cl)cc2)nc2c1Cc1ccccc1O2)N1CCCCC1`, which survival is on record?
The survival was 96%.

How did the survival turn out when `Cc1ccc2nc3sc(C(=O)Nc4ccc(F)cc4)cc3cc2c1` was run?
The survival was 37% (active).

Which survival does the source give for `CCC(Oc1ccccc1)C(=O)Nc1nnc(S(=O)(=O)Nc2ccccc2)s1` (stereo not given) here?
Its survival is 40% (active).

With `O=C(C1COc2ccccc2O1)N(Cc1cccnc1)c1nc2c(F)cccc2s1` (stereo not given) as the compound, how does the survival read?
Its survival is 84%.
